Screens deposited in PubChem BioAssay by National Center for Advancing Translational Sciences (NCATS).
Pf growth 96h = P. falciparum growth inhibition at 96 hour, primary screen for plastid delayed-death inhibitors. P. falciparum luciferase reporter growth, 96 h. Potency, µM (doses to about 28.7 µM), inactives show top-dose activity change, negative = inhibition, most hits filed as inhibitors. actives 6.9% (n = 320,000); active = well fitted inhibition curve with a large enough effect; inconclusive = small, poorly fitted or top-dose-only effect, or another doubt; inactive = no such curve, though single readings can be large or run the other way; also: potency is read from the fitted curve at half-maximal effect; % is scaled to controls: 0 for no effect and ±100 for the full control effect
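Compounds incubated with erythrocytes infected by luciferase-expressing P. falciparum (2% hematocrit, 0.05% parasitemia final) for 96 hours, 37 C in 5% CO2. Growth inhibition scored as decreased luciferase luminescence.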
Pf growth 48h = P. falciparum growth inhibition at 48 hours (one generation); AID 504832; P. falciparum luciferase growth in erythrocytes, 48 h; actives 5.9% (n = 310,000); Potency, µM (titrated, usually from 28.7 µM), inactives show at the top dose activity change, negative = inhibition, actives largely listed as inhibitors; active = well fitted inhibition curve with a large enough effect; inconclusive = small, poorly fitted or top-dose-only effect, or another doubt; inactive = no such curve, though single readings can be large or run the other way; also: potency is read from the fitted curve at half-maximal effect; % is scaled to controls: 0 for no effect and ±100 for the full control effect
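In quantitative HTS format, infected erythrocytes bearing luciferase-reporter parasites were treated for a single generation at 37 C. Luminescence after adding detection reagent served as the growth measure.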
NS1 inh = influenza NS1 inhibition; Potency, µM (top dose mostly 46.1 µM), without a hit: top-dose activity, positive = more growth; actives 0.4% (n = 270,000); also: potency is read from the fitted curve at half-maximal effect; actives are rising curves; nearly all actives have a fitted effect of over 50% in size
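Recovery from NS1-induced slow growth read by OD600 in budding yeast switched to galactose assay medium (pH 6.0, -URA) at 1:100 dilution. Compound 23 nl per well; the matching strain lacking NS1 serves as control.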
Shiga inhibitor = blocks Shiga toxin action in Vero cells; Vero cells, Shiga toxin protein synthesis inhibition reporter; inhibition, % at 38.7 µM; actives 9.2% (n = 290,000); in the data active = inhibition mostly above about 28%, no sharp cut-off; inactive = mostly below about 43%; also: 0% is about no effect
SARS PLP yeast = inhibitors of SARS-CoV papain-like protease in yeast; AID 485353; actives 0.19% (n = 330,000); S. cerevisiae expressing SARS-CoV PLpro, growth rescue; Potency, µM (titrated, usually from 32.9 µM), for the others: top-dose activity, positive = growth rescue, most hits filed as activators; also: potency is read from the fitted curve at half-maximal effect; 0% is about no effect; nearly all actives have a fitted effect of over 55% in size
Cycloheximide cs = affects cycloheximide protein synthesis inhibition readout, counter-screen | cell reporter, cycloheximide protein synthesis inhibition counterscreen | max response, % | actives 12% (n = 300,000); in the data active = max response mostly above about 13%, no sharp cut-off; inactive = mostly below about 14%; also: read at 38.3 µM for the half of the compounds with a filed dose; 0% is about no effect
* hit, by the source's call. Only some compounds are listed: those with a hit (about 21% of all), similar ones and a draw of the others. Unless noted, calls follow the shape of the full dose curve.

Cn1c(C(=O)NCc2cccs2)cc2oc3ccccc3c21 was read as Pf growth 48h 59%, NS1 inh -7%, Shiga inhibitor 82*, SARS PLP yeast -2% and Cycloheximide cs 62*.
O=C(NCCN1CCCCCC1)C1CCCN1S(=O)(=O)c1cccc2nsnc12 (stereo not drawn) was read as Pf growth 96h inconclusive, Pf growth 48h 1.7µM*, NS1 inh 1%, Shiga inhibitor 15, SARS PLP yeast 1% and Cycloheximide cs 2.
`CCc1cccc2c(C(=O)CN3C(=O)NC4(CCCCC4)C3=O)c[nH]c12` gave SARS PLP yeast 0%.
For Cc1cc(C)c(C)c(S(=O)(=O)NCc2ccncc2)c1C the results were Pf growth 96h inconclusive, Pf growth 48h 9%, NS1 inh 3%, Shiga inhibitor -10, SARS PLP yeast 0% and Cycloheximide cs -3.
`COc1cccc(C(=O)Nc2cc(C(=O)NCc3ccc(C)cc3)ccc2N2CCC3(CC2)CC(c2ccccc2)=NO3)c1` gave Pf growth 96h 1.3µM*, Pf growth 48h inconclusive, NS1 inh 25%, Shiga inhibitor 33, SARS PLP yeast -4% and Cycloheximide cs 8.
For CC(=O)c1ccc(OCc2cc(C(=O)N(C)CCOc3ccc(C)cc3)no2)cc1 the results were Pf growth 96h 18%, Pf growth 48h 10%, NS1 inh -14%, Shiga inhibitor 81*, SARS PLP yeast -7% and Cycloheximide cs 47*.
For Cc1ccc(-c2cccc(-c3cc(=O)oc4ccc(C(C)(C)C)cc34)c2)cc1 the results were Shiga inhibitor inactive, SARS PLP yeast -11% and Cycloheximide cs 5.
`Cc1cc(C(=O)N2CCC(Cc3ccccc3)CC2)no1` gave Pf growth 96h 15µM*, Pf growth 48h 80%, NS1 inh -2%, Shiga inhibitor 5, SARS PLP yeast 1% and Cycloheximide cs -3.
For Cc1cc(N2C(=O)C(O)=C(C(=O)c3cc4ccccc4o3)C2c2ccc(Br)cc2)no1 (stereo not drawn) the results were Pf growth 96h inconclusive, Pf growth 48h inconclusive, NS1 inh 8%, Shiga inhibitor 23, SARS PLP yeast 2% and Cycloheximide cs 42*.
`Cc1cccc(N2C(=O)/C(=C\c3ccc(OC(F)F)cc3)c3ccccc3C2=O)c1` gave Pf growth 96h -18%, Pf growth 48h -10%, NS1 inh -7%, Shiga inhibitor 12, SARS PLP yeast -58% and Cycloheximide cs -2.
Cc1ccccc1Nc1nc(N)nc(CSc2nc3ccccc3c(=O)n2C)n1 was read as Pf growth 48h -12%, NS1 inh -2%, Shiga inhibitor -12, SARS PLP yeast -1% and Cycloheximide cs -1.
For O=c1c2ccccc2sn1-c1ccc(S(=O)(=O)N2CCCCC2)cc1 the results were NS1 inh -10%.
Screening Cc1ccc(NC(=O)C(C)N2C(=O)c3ccccc3C2=O)cc1C (stereo not drawn) returned Pf growth 96h inconclusive, Pf growth 48h 11%, NS1 inh -15%, Shiga inhibitor 12, SARS PLP yeast -6% and Cycloheximide cs -2.
For Cc1nccc(-c2cccc(N/N=C(\C#N)C(=O)c3ccccc3)c2)n1 the results were Pf growth 96h 5.2µM*, Pf growth 48h 13µM*, NS1 inh -1%, Shiga inhibitor -8, SARS PLP yeast -1% and Cycloheximide cs -3.
`O=[N+]([O-])c1cc(/C=N/N2CCN(Cc3ccccc3)CC2)ccc1Cl` gave Pf growth 96h inconclusive, Pf growth 48h 10%, NS1 inh 4%, Shiga inhibitor -6, SARS PLP yeast -1% and Cycloheximide cs -1.
Screening CCOc1ccccc1N(CC(=O)N1CCOCC1)S(=O)(=O)c1ccc(SC)cc1 returned Pf growth 96h 12%, Pf growth 48h -14%, NS1 inh -13%, Shiga inhibitor -9, SARS PLP yeast -1% and Cycloheximide cs 0.
For CN(CC(=O)Nc1cccc(F)c1)C(=O)CCc1nc2ccccc2c(=O)[nH]1 the results were Pf growth 96h -26%, Pf growth 48h 10% and SARS PLP yeast 3%.
Screening COc1ccccc1C(=O)NC(=O)COC(=O)CNC(=O)c1ccc(Cl)cc1Cl returned Pf growth 96h 26%, Pf growth 48h 5% and SARS PLP yeast -1%.
Screening CN(C)c1ccc(NC(=O)Nc2ccc3c(c2)nnn3C)cc1 returned Pf growth 96h -1%, Pf growth 48h 15%, NS1 inh 0%, SARS PLP yeast 3% and Cycloheximide cs 32*.
`CCc1nc2c(cnn2-c2ccc(F)cc2)c(=O)n1-c1ccc(N2CCC(C)CC2)cc1` gave Pf growth 96h 3.3µM*, NS1 inh 3%, Shiga inhibitor -11, SARS PLP yeast -2% and Cycloheximide cs -4.
For CCN1CCN(C(=O)c2ccc(OC3CCN(CCc4ccccc4)CC3)cc2)[C@@H](C)C1=O the results were Pf growth 96h 3.7µM*, Pf growth 48h inconclusive, NS1 inh 4%, Shiga inhibitor -5, SARS PLP yeast -2% and Cycloheximide cs -5.
Cc1ccc(C(=O)NCc2ccc3c(c2)OCO3)cc1C was read as Pf growth 96h 36%, NS1 inh -7%, Shiga inhibitor 55*, SARS PLP yeast -3% and Cycloheximide cs 35*.
O=C(Nc1cccc2ccccc12)N1CCN(c2ncccn2)CC1 was read as Pf growth 96h -18%, Pf growth 48h -1%, NS1 inh 4%, Shiga inhibitor 17, SARS PLP yeast -2% and Cycloheximide cs 11.
`CC1CN(CC(=O)NCc2ccc(F)cc2)CC(C)O1` (stereo not drawn) gave Pf growth 96h 36%, Pf growth 48h 25%, NS1 inh 10%, Shiga inhibitor -7, SARS PLP yeast 1% and Cycloheximide cs -4.
COc1cccc(C(=O)Nc2ccc(-n3nncc3C(C)(C)C)cc2)c1 was read as Pf growth 96h 18%, Pf growth 48h -1%, Shiga inhibitor 64*, SARS PLP yeast 1% and Cycloheximide cs 21*.
`Cc1csc(NC(=O)C2CCCC2)n1` gave Pf growth 96h 56%, NS1 inh -4%, Shiga inhibitor 33, SARS PLP yeast 5% and Cycloheximide cs 28*.
Screening COc1ccccc1NC(=S)NC(=O)CCc1ccccc1 returned Pf growth 96h -5%, Pf growth 48h 2%, NS1 inh -12%, Shiga inhibitor 10, SARS PLP yeast 7% and Cycloheximide cs 11.
For Cc1cc(-c2cc(N)n(-c3ccccc3)n2)c(C)n1C1CCCC1 the results were Pf growth 96h 34%, Pf growth 48h inconclusive, NS1 inh 9%, Shiga inhibitor 40*, SARS PLP yeast 1% and Cycloheximide cs 36*.
